HT1080 IDH1KD tx: HT-1080 IDH1 knockdown cell toxicity (counter line) | Potency, µM (titrated, usually from 46.1 µM), for inactives: at the top dose activity, negative = toxicity, actives largely listed as cytotoxic | HT-1080 IDH1 knockdown viability, ATP luminescence, 48 h | actives 2% (n = 360,000);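 also: 0% = DMSO wells and -100% = cell-free medium wells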
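Luminescent ATP read-out (CellTiter-Glo, 10 min at room temperature) after 48 h compound exposure at 37 °C gave viability of IDH1-knockdown HT-1080 cells. Activity was normalised to DMSO and cell-free wells, then fitted as concentration-response curves.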
TDP1 cell noCPT: qHTS for Inhibitors of human tyrosyl-DNA phosphodiesterase 1 (TDP1): qHTS in cells in absence of CPT; DT40 Tdp1-/- hTDP1 cells, no CPT, ATP luminescence, 48 h; Potency, µM (doses to about 46.2 µM), for inactives: at the top dose activity change, negative = growth inhibition, usual class: inhibitors; actives 15% (n = 420,000); AID 686978, 2013; also: % is scaled to controls: 0 for no effect and ±100 for the full control effect; nearly all actives have a fitted effect of over 55% in size
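Readout: luminescence from CellTiter-Glo after 30 min in the dark at RT. Cells: DT40 Tdp1-/- with stable hTDP1, 400/well. Exposure: compounds alone, ≥48 hr, 37 °C.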
TGFb inhibitor: blocks TGF-b signaling; HepG2 CAGA-GFP TGF-b/SMAD3 reporter, GFP fluorescence, 18 h; TGF-beta stimulated, 500 pg/mL final; Potency, µM (highest dose often 46.1 µM), without a hit: at the top dose activity, negative = inhibition, hits mostly inhibitors; actives 1.2% (n = 410,000); also: % is scaled to controls: 0 for no effect and ±100 for the full control effect; nearly all actives have a fitted effect of over 65% in size
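Cell-based qHTS in HEPG2 carrying a CAGA-GFP Smad reporter; compounds added before 500 pg/mL final TGF-beta, 18 h incubation at 37 degrees C, GFP fluorescence quantified per cell by imaging cytometry.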
HepG2 viability: counter-screen for TGF-b inhibitors: cytotoxicity in HepG2 cells | HepG2 CAGA-GFP viability, ATP luminescence, 18 h | actives 0.76% (n = 410,000) | Potency, µM (series often up to 46.1 µM), inactives show top-dose activity change, negative = cytotoxicity, usual class: cytotoxic | AID 588856
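HepG2 CAGA-GFP cells (1000/well, DMEM with 1% FBS) received compound, then TGF-beta at 500 pg/mL final, and were incubated 18 hours at 37 degrees C. Viability was read by CellTiter-Glo luminescence. Media-only wells were set as complete cell-killing and DMSO as no toxicity.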
HT1080-NT tox: kills 2HG-producing HT-1080-NT fibrosarcoma cells; Potency, µM (titrated, usually from 46.1 µM), without a hit: at the top dose activity, negative = less viability, actives largely listed as cytotoxic; HT-1080-NT fibrosarcoma viability, CellTiter-Glo ATP luminescence, 48 h; AID 686970; actives 1.6% (n = 360,000);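 also: NT is the 2HG producing partner of a matched IDH1 knockdown line; 0% = DMSO-treated cells and -100% = media-only wells without cells; nearly all actives have a fitted effect of over 55% in size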
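Fibrosarcoma NT cells, 750 per well in 5% FBS RPMI, were exposed to compound for 48 hours. Viability: CellTiter-Glo luminescence.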
DT40 TDP1 CPT: DT40-hTDP1 cell growth loss with CPT | chicken DT40 Tdp1-/-;hTDP1 cells + 20 nM CPT, ATP luminescence, 48 h | actives 12% (n = 420,000) | Potency, µM (doses to about 46.2 µM), for the others: top-dose activity change, negative = growth inhibition, actives largely listed as inhibitors | AID 686979; also: % is scaled to controls: 0 for no effect and ±100 for the full control effect; nearly all actives have a fitted effect of over 55% in size
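Chicken DT40 Tdp1-/- cells stably complemented with human TDP1 were seeded at 400 cells/well in medium containing 20 nM camptothecin, exposed to pin-transferred compounds, and grown at 37 °C for at least 48 hr. Viability was read as ATP luminescence.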
* = called active by the depositor. Hits are enriched below; roughly 17% of the tested compounds scored in any of these assays. Calls follow the shape of the dose curve; as a rule, active = well fitted curve in the direction sought with a large enough effect; inconclusive = small, poorly fitted or top-dose-only effect, or another doubt; inactive = no such curve, though single readings can be large; an effect the other way counts as inactive or inconclusive. Potency is read from the fitted curve at half-maximal effect.

Results for Cc1ccc(C)c2[nH]c(=O)c(CCNC(=O)c3cc4ccccc4o3)cc12 ?
HT1080 IDH1KD tx: 10%; TDP1 cell noCPT: 21µM*; TGFb inhibitor: 0%; HepG2 viability: -15%; HT1080-NT tox: 7%; DT40 TDP1 CPT: 18µM*

Results for CC1(C)CC(=O)C2=C(C1)NC(Nc1nc3ccccc3o1)=NC2c1ccccc1 (stereo not drawn) ?
TDP1 cell noCPT: 2.8µM*; TGFb inhibitor: 8%; HepG2 viability: 6%; DT40 TDP1 CPT: 2.8µM*

Results for COc1ccc(N/N=C(/C#N)S(=O)(=O)c2nsc(C)c2C#N)cc1 ?
HT1080 IDH1KD tx: -1%; TDP1 cell noCPT: inconclusive; TGFb inhibitor: -26%; HepG2 viability: -18%; HT1080-NT tox: -5%; DT40 TDP1 CPT: 2%

Results for CCOc1ccc(OC(=O)c2cn(-c3ccc(C)cc3)c(=O)c3ccccc23)cc1 ?
TDP1 cell noCPT: 16µM*; TGFb inhibitor: 1%; HepG2 viability: 1%; DT40 TDP1 CPT: inconclusive

How did CCC(NC(=O)c1ccc([N+](=O)[O-])cc1[N+](=O)[O-])c1ccccc1 (stereo not drawn) do in these assays?
HT1080 IDH1KD tx: -7%; TDP1 cell noCPT: inconclusive; TGFb inhibitor: -23%; HepG2 viability: -31%; HT1080-NT tox: -13%; DT40 TDP1 CPT: -29%

Results for COc1cccc(C(=O)Oc2cc3c4c(c2)C(C)=CC(C)(C)N4C(=O)C3=O)c1 ?
HT1080 IDH1KD tx: 4.5µM*; TDP1 cell noCPT: 3.7µM*; TGFb inhibitor: -22%; HepG2 viability: -2%; HT1080-NT tox: 7.1µM*; DT40 TDP1 CPT: 3.7µM*

What do the screens show for `Cc1nc2ccccc2c2oc(C(=O)N3CCC(C)CC3)cc12`?
HT1080 IDH1KD tx: 6%; TDP1 cell noCPT: inconclusive; TGFb inhibitor: 1%; HepG2 viability: -4%; HT1080-NT tox: -1%; DT40 TDP1 CPT: inconclusive

Results for O=C1C(NS(=O)(=O)c2cccs2)=C(N2CCN(c3cccc(Cl)c3)CC2)C(=O)c2ccccc21 ?
HT1080 IDH1KD tx: 3%; TDP1 cell noCPT: 23µM*; TGFb inhibitor: inconclusive; HepG2 viability: -4%; HT1080-NT tox: 0%; DT40 TDP1 CPT: 21µM*

What do the screens show for `O=S(=O)(NCC[C@@H]1CC[C@H](NS(=O)(=O)c2cccc(F)c2)[C@@H](CO)O1)c1cccc(F)c1`?
HT1080 IDH1KD tx: -15%; TDP1 cell noCPT: inconclusive; HT1080-NT tox: -17%; DT40 TDP1 CPT: -20%

Results for C/C(CC(=O)Nc1ccc2c(c1)OCO2)=N\NC(=O)C(c1ccccc1)c1ccccc1 ?
HT1080 IDH1KD tx: 5%; TDP1 cell noCPT: -20%; TGFb inhibitor: 6%; HepG2 viability: 7%; HT1080-NT tox: 15%; DT40 TDP1 CPT: -19%

Results for CC(=O)N[C@@H](C)C(=O)NCC1Cc2cccc(-c3ccccc3C(F)(F)F)c2O1 (stereo partly drawn) ?
TDP1 cell noCPT: -22%; DT40 TDP1 CPT: 9%

Results for O=C(NC1CCCCC1)C(c1cccnc1)N(C(=O)CCl)c1ccccc1Cl (stereo not drawn) ?
HT1080 IDH1KD tx: 16µM*; TDP1 cell noCPT: inconclusive; TGFb inhibitor: -26%; HepG2 viability: 2%; HT1080-NT tox: 10µM*; DT40 TDP1 CPT: inconclusive

Results for O=C(NCc1ccccc1C(F)(F)F)C1CCC(=O)N(CCCc2ccccc2)C1 (stereo not drawn) ?
HT1080 IDH1KD tx: -21%; TDP1 cell noCPT: 29µM*; TGFb inhibitor: 0%; HepG2 viability: -9%; HT1080-NT tox: -14%; DT40 TDP1 CPT: inconclusive
